Measured values as given in PubChem BioAssay AID1740 (National Center for Advancing Translational Sciences (NCATS), 2009).
Records with an inconclusive call do not appear. A call without a number means that no potency is given here. The source made the active and inactive calls. The call rests on the fitted dose curve; in most records, active means well fitted activation curve with a large enough effect; inconclusive means small, poorly fitted or top-dose-only effect; inactive means no such curve, though single readings can be large or run the other way.

assay: Confirmation Concentration-Response Assay for Enhancers of SMN2 Splice Variant Expression; settings: HEK293 SMN2-exon7-luciferase splicing reporter, luminescence, 30-36 h; series mostly up to 46.1 µM
From the text: NIH Chemical Genomics Center [NCGC] NIH Molecular Libraries Probe Production centers Network [MLPCN] MLPCN Grant: R03 MH084179-01 Assay Submitter (PI): Elliot Androphy NCGC Assay Overview: Spinal muscular atrophy (SMA) is caused by insufficient levels of the survival motor neuron protein SMN. The SMN locus on chromosome 5q13 contains two inverted copies of SMN called SMN1 and SMN2 which are 99% identical at the amino acid level. SMN1 is a fully functional protein and SMN2 skips exon 7 90% of the time. Skipping of exon 7 produces non-functional protein product. 10% of the SMN2 protein includes exon 7 and is fully functional. In the SMA disease state, mutations in the SMN1 locus are the cause of the disease state. Because only 10% of SMN2 is of the fully functional form, it is not sufficient to overcome the deficiency produced by the loss of the SMN1 product. A therapy that either increase the amount of SMN2 product made or to increase the inclusion of exon 7 has been proposed for the treatment of SMA. We have designed an assay to identify small molecules that can increase the amount of functional SMN2 product by appending a luciferase reporter gene after the native SMN2 gene, such that inclusion of exon 7 in the expressed product places the luciferase sequence in frame, thus generating functional luciferase enzyme.
NCGC Assay Protocol Summary: This screen utilizes a luciferase reporter gene assay, combining the promoter with the major portion of the native SMN2 cDNA (exons 1 -7, intron 8 , exon 8 fused to luciferase) stably expressed in HEK293 cells. Compounds that increase luciferase signal presumably enhance expression of the functional SMN2 splice variant. Passaging media contained DMEM w/ glutamax (+phenol red) 10% FCS, 1x pen/strep, 200 ug/ml hygro, 1x sodium pyruvate. Assay media contained DMEM w/ glutamax (-phenol red) 10% FCS, 1x pen strep, 1x pyruvate Sequence, Parameter, Value, Description (1) Cells, 5 uL, 2000 cells/well, 1536 TC treated White solid bottom plate (2) Time, 10-12 hours, 37C 5% CO2 (3) Compound, 23 nl, MLSMR Library (4) Control Compound, 23 nL, Sodium butyrate st 4.5mM (final) conc (5) Time, 30-36 hours, 37C 5% CO2 (6) Reagent, 3 ul, One Glo (TM) from Promega (7) Time, 5-15 minutes, Room temp (8) Detector, Viewlux: luminescent read, 60 second integration, high speed 2x binning Keywords: Spinal muscular atrophy, SMA, SMN2, high throughput screening, MLSMR, MLPCN, NIH Roadmap, qHTS and NCGC

SMILES | Potency | activation
CCCSc1nnc2c(n1)OC(c1sccc1C)Nc1ccccc1-2 (configuration not stated) | 2000 nM (active) | 
Fc1ccc(Oc2nc(-c3ccccc3)nnc2C(F)(F)F)cc1 | inactive | 
Clc1nc(NCC2CCCO2)c2[nH]cnc2n1 (configuration not stated) | inactive | 
COc1ccc(OC)c(-c2csc(N3CCC(c4ccccc4)CC3)n2)c1 | inactive | 
O=[N+]([O-])c1ccc(-c2nnc(-c3ccccc3)c(NCCCO)n2)cc1 | inactive | 
c1coc(CNc2ncnc3nc[nH]c23)c1 | inactive | 
COc1nc(-c2ccccc2)nnc1-c1ccccc1 | 2510 nM (active) | 
NC(=O)C1(N2CCCCC2)CCN(c2nc(-c3ccc(Br)cc3)cs2)CC1 | inactive | 
Cc1nnc(-c2ccccc2)[nH]c1=O | inactive | 
FC(F)(F)c1cccc(Oc2nc(-c3ccccc3)nnc2C(F)(F)F)c1 | inactive | 
O=c1[nH]c(=O)n(C2CCCO2)cc1Br (configuration not stated) | inactive | 
Nc1ccccc1-c1nnn(CC(=O)N2CCCc3ccccc32)n1 | inactive | 
Cc1[nH]c2ccccc2c1-c1nc(-c2ccc(Cl)cc2)nnc1-c1ccccc1 | inactive | 
Nn1c(SCC(=O)NCCC2=CCCCC2)nnc1C1CCCCC1 | inactive | 
Cn1cnc2c(NCc3ccco3)ncnc21 | inactive | 
COc1ccc(-c2csc(N3CCC(C(N)=O)(N4CCCCC4)CC3)n2)cc1 | inactive | 
Cc1ccc(-c2csc(NC(=O)C3CCN(S(=O)(=O)c4cccs4)CC3)n2)cc1 | inactive | 
Clc1ccc(-c2nnc(-c3ccccc3)nc2-c2c[nH]c3ccccc23)cc1 |  | -10.1% [at 9.48 µM] (inactive)
COc1nc(-c2ccc(Cl)cc2)nnc1C | inactive | 
O=C(Cc1c(F)cccc1Cl)N1CCN(C(=O)c2ccco2)CC1 | inactive | 
FC(F)(F)c1cccc(-c2nnc(-c3ccccc3)c(N3CCOCC3)n2)c1 |  | -5.49% [at 9.48 µM] (inactive)
COC(=O)C1=C(CN2CCc3ccccc32)NC(=O)NC1c1cc(C)ccc1C (configuration not stated) | inactive | 
O=C(NCc1cccs1)C(=O)NCC1OCCCN1S(=O)(=O)c1ccccc1 (configuration not stated) | inactive | 
OCCCNc1nc(-c2ccc(Cl)cc2)nnc1-c1ccc(Br)cc1 | inactive | 
O=C(Nc1cccnc1)/C(N=Nc1c(Cl)cccc1Cl)=C(\O)c1ccccc1 | inactive | 
Brc1nc2ncnc(NCc3ccco3)c2[nH]1 | inactive | 
O=[N+]([O-])c1ccc(-c2nnc(-c3ccccc3)c(N3CCOCC3)n2)cc1 | inactive | 
